Screening results (PubChem BioAssay)
AmpC no deterg = qHTS Inhibitors of AmpC Beta-Lactamase (assay without detergent); AmpC nitrocefin hydrolysis, absorbance 480 nm, 0.0001% Triton; Potency, µM (titrated, usually from 57.1 µM), without a hit: at the highest dose activity change, negative = inhibition, usual class: inhibitors; 330,000 compounds, 0.52% hits; P00811;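 also: plate controls were no compound for no effect and no enzyme for full effect; nearly all actives have a fitted effect of over 20% in size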
Target sequence (P00811 whole entry, looked up): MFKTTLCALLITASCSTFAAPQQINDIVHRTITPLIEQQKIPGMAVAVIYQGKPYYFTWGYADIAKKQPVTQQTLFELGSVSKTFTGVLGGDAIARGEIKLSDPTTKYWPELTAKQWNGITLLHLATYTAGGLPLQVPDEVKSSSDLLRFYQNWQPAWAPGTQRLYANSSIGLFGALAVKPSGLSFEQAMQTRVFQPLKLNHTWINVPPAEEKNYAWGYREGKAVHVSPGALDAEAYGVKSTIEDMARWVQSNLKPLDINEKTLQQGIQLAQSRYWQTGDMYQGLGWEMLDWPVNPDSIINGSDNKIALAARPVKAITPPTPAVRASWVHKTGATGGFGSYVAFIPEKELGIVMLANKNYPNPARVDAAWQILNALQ
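AmpC (5.3 nM in the dispensed reagent) in 20 mM phosphate pH 7.0 with 0.01% (detergent screen) or 0.0001% Triton X-100 was preincubated with compounds for 15 min at room temperature. Nitrocefin was then added from an 800 uM solution, and hydrolysis was followed at 480 nm.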
Sm TGR block = qHTS Assay for the Inhibitors of Schistosoma Mansoni Peroxiredoxins | AID 485364, 2010 | purified TGR, DTNB reduction, TNB absorbance 405 nm | 360,000 compounds, 3% hits | Potency, µM (titrated, usually from 114 µM), inactives show at the highest dose activity change, negative = inhibition, usual class: inhibitors; also: % is scaled to controls: 0 for no effect and ±100 for the full control effect; nearly all actives have a fitted effect of over 60% in size
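Kinetic colorimetric format: TGR-catalysed, NADPH-driven DTNB reduction monitored via TNB absorbance. Enzyme dispensed at 20 nM; compound exposure 15 min at room temperature before reaction start.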
AmpC inh detg = qHTS Inhibitors of AmpC Beta-Lactamase (assay with detergent); P00811; AmpC hydrolysis of nitrocefin, absorbance 480 nm, 0.01% Triton; Potency, µM (top dose mostly 114 µM), for the others: at the highest dose activity change, negative = inhibition, most hits filed as inhibitors; 370,000 compounds, 0.041% hits;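 also: 0% = no-compound wells and -100% = no-enzyme wells; nearly all actives have a fitted effect of over 25% in size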
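20 mM phosphate pH 7.0 + 0.01% (detergent screen) or 0.0001% Triton X-100; 5.3 nM AmpC reagent; cpd preinc 15 min RT; nitrocefin (800 uM stock) to start; A480 q20 s × 4 min; Activity was normalised to no-enzyme and no-compound control wells.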
SARS PLP yeast = qHTS of Yeast-based Assay for SARS-CoV PLP; Potency, µM (doses to about 32.9 µM), without a hit: at the highest dose activity, positive = growth rescue, most hits filed as activators; S. cerevisiae expressing SARS-CoV PLpro, growth rescue; 330,000 compounds, 0.19% hits; AID 485353, 2010; calls by dose curve; also: 0% is about no effect; nearly all actives have a fitted effect of over 55% in size
Pf growth 96h = Primary qHTS for delayed death inhibitors of the malarial parasite plastid, 96 hour incubation. P. falciparum luciferase reporter growth, 96 h. Potency, µM (doses to about 28.7 µM), inactives show top-dose activity change, negative = inhibition, actives largely listed as inhibitors. 320,000 compounds, 6.9% hits. AID 504834, 2011; also: % is scaled to controls: 0 for no effect and ±100 for the full control effect
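96 h incubation, 37 C, 5% CO2, of luciferase-reporter P. falciparum-infected RBCs (2% hematocrit, 0.05% parasitemia final) with test compounds; endpoint luminescence.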
Pf growth 48h = Primary qHTS for delayed death inhibitors of the malarial parasite plastid, 48 hour incubation. Potency, µM (doses to about 28.7 µM), for the others: at the highest dose activity change, negative = inhibition, usual class: inhibitors. 310,000 compounds, 5.9% hits. P. falciparum luciferase growth in erythrocytes, 48 h; also: % is scaled to controls: 0 for no effect and ±100 for the full control effect
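Cell-based growth assay: transgenic P. falciparum expressing firefly luciferase, cultured in red cells within RPMI 1640 containing 0.5% w/v Albumax, 24 mM bicarbonate and gentamycin. A drop in luciferase activity indicates inhibition.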
* hit, by the source's call; ? = inconclusive; / = no result shown; [ ] = another dose, or the depositor's remark. Rows were chosen to be rich in hits. Some 12% of all compounds tested hit in one or more screens of this group. Unless noted, calls follow the shape of the dose curve; as a rule, active = well fitted curve in the direction sought with a large enough effect; inconclusive = small, poorly fitted or top-dose-only effect, or another doubt; inactive = no such curve, though single readings can be large; an effect the other way counts as inactive or inconclusive. Potency is read from the fitted curve at half-maximal effect.

SMILES | AmpC no deterg | Sm TGR block | AmpC inh detg | SARS PLP yeast | Pf growth 96h | Pf growth 48h
Oc1ccc(N=C/C=C/c2cccc(Br)c2)cc1-c1nc2ccccc2s1 | -44.3% | 39.8µM* | ? | -9.9% | 4.5% | ?
COc1cc(C(=O)Nc2ccc3c(c2)C(=O)N(CCC(=O)O)C3=O)cc(OC)c1OC | -7.9% | -2.6% | -0.8% | -4.0% | / | 7.9%
CCn1nc(C(=O)Nc2ccccc2N2CCCC2)c2ccccc2c1=O | 41.9% | -2.6% | ? | -4.1% | ? | ?
CCN1CCN(c2nc(-c3cccnc3)nc3ccccc23)CC1 | -12.6% | -13.1% | -9.0% | -2.4% | / | ?
C=C(C)COc1ccc(-c2n[nH]c(C)c2-c2ccc(Br)cc2)c(O)c1 | -18.9% | 7.6% | -13.8% | -33.4% | ? | ?
Cn1nnc2c[n+](CC(=O)c3ccc4ccccc4c3)cc(Br)c21 | 0.5% | ? | 1.8% | 2.5% | ? | 11.7µM*
COc1cccc(C(=O)c2cn(CC(=O)NCc3ccccc3)c3nc(C)ccc3c2=O)c1 | / | 2.0% | -0.2% | / | / | /
COc1ccc(OCCSc2nnc(Cc3cccc4ccccc34)n2N)cc1 | 30.2% | 5.8% | 2.9% | -38.0% | ? | -13.6%
CCCc1nnc(NC(=O)CCC(=O)N2CCN(Cc3ccc(Cl)cc3)CC2)s1 | -2.0% | 4.5% | -0.4% | 4.6% | 11.7µM* | -24.1%
Cc1ccc(C)c(Cn2c(=O)n(Cc3ccccc3)c(=O)c3c(C)c(C)sc32)c1 | / | 0.7% | 17.1% | / | / | /
N#CC1=C(N)C(C#N)(C#N)[C@H](c2c(F)cccc2F)[C@H]2CC3(CC=C12)OCCO3 | -21.1% | ? | ? | 2.1% | 78.7% | 5.22µM*
Cc1cc(OC(C)C(=O)NCc2ccccn2)c2c(C)cc(=O)oc2c1 (centres undefined) | -3.3% | 1.5% | -2.1% | 13.6% | 3.7µM* | 1.65µM*
Cc1cccc(C(=O)Nc2ccc3nc(SCC(=O)N4CCc5ccccc54)sc3c2)c1 | / | 1.8% | 7.8% | / | / | /
O=C1CN(C(=O)COC(=O)c2ccc([N+](=O)[O-])o2)c2ccccc2N1 | -10.5% | 44.7µM* | -1.9% | -0.9% | 3.5% | -5.6%
COc1cccc(NC(=O)C(=O)NCCc2csc(-c3ccc(C)cc3)n2)c1 | / | 11.3% | 5.0% | / | / | /
CCOC(=O)c1ccccc1NC(=O)N1CCC(CN2CCOCC2)CC1 | / | -15.0% | -2.3% | / | / | /
Cc1noc(-c2ccc(N3CCC(C)CC3)c([N+](=O)[O-])c2)n1 | / | -9.5% | -8.6% | / | / | /
O=C(CSc1nnc(CCc2ccccc2)n1-c1ccc(Cl)cc1)NCc1ccccc1 | 92.3% | -0.8% | -0.6% | -2.0% | ? | /
CN1CCN(c2ccc(Cl)cc2NC(=O)c2nn(-c3ccccc3)c(=O)c3ccccc23)CC1 | 1.4% | 1.5% | -3.2% | -5.6% | 14.7µM* | -18.2%
CC(=O)Nc1cccc(NC(=O)c2ccc([N+](=O)[O-])cc2Cl)c1 | -14.5% | -1.9% | ? | 21.0% | 13.9% | 19.0%
ClCc1nc2ccccc2n1Cc1ccccc1 | -8.2% | -25.2% | -11.3% | -1.5% | ? | 6.57µM*
CCn1c(CNC(=O)c2cccc(C)c2)nc2ccccc21 | -12.9% | 4.6% | -12.5% | -3.2% | -0.4% | -1.8%
CC1=NN(c2ccccc2)C(=O)C1(C)[N+](=O)[O-] (centres undefined) | -10.1% | -1.3% | -4.4% | 0.7% | -10.2% | -15.4%
COc1ccccc1N1CCN(C(=O)CCC(=O)Nc2nnc(C(C)C)s2)CC1 | 90.5% | 0.2% | 1.7% | -4.4% | 11.7µM* | -5.2%
Cc1ccc(NC(=O)c2cc(NC(=O)c3ccco3)ccc2N2CCCCC2)cc1 | -27.1% | -2.6% | ? | -4.1% | -29.1% | 6.57µM*
SMILES | AmpC no deterg | Sm TGR block | AmpC inh detg | SARS PLP yeast | Pf growth 96h | Pf growth 48h
CCc1nnc(NC(=O)[C@@H](NC(=O)c2cccc(S(=O)(=O)N(CC)CC)c2)C(C)C)s1 | 61.9% | -0.6% | 7.2% | 16.0% | / | 1.65µM*
CCCCCCSc1cccc(-c2nc3ccc(C)cn3c2NC2CCCCC2)c1 | -16.6% | -6.3% | -5.3% | -16.0% | 5.22µM* | 9.28µM*
CCS(=O)(=O)N1Cc2ccccc2CC1C(=O)NCCc1ccccc1 (centres undefined) | -3.2% | -2.8% | -3.1% | 1.4% | 6.5% | -19.2%
O=C(CSc1nnc(-c2cccnc2)n1Cc1ccco1)c1ccc2ccccc2c1 | 57.4% | 22.4µM* | ? | -1.3% | ? | -20.0%
Cc1ccc(C(=O)NS(=O)(=O)c2ccc(N=NN(C)C)cc2)cc1 | -19.8% | / | -8.5% | 0.5% | ? | 9.4%
O=C(Oc1cccnc1)c1ccccc1[N+](=O)[O-] | -9.2% | -2.3% | -10.2% | -6.7% | ? | 2.2%
CN(C)c1ccc(N=Nc2ccccc2C(=O)OCC(=O)Nc2ccccc2C(F)(F)F)cc1 | -18.8% | -15.0% | -9.0% | -6.0% | 9.28µM* | ?
CNCCCOc1ccc2c(c1)CCC2 | -6.9% | -12.3%[57.1 µM] | -0.6% | 0.8% | 10.6%[5.75 µM] | ?
Oc1ccc(Cl)cc1Cc1ccccc1 | / | / | / | / | 7.57µM* | 10.7µM*
COc1ccc(C2=NC(C)(C)N(CC(=O)Nc3ccc(F)c(F)c3)C2=O)cc1 | / | 4.5% | 16.1% | / | / | /
CCCCc1cc(=O)oc2cc(C)cc(OC(C)C(=O)NCc3ccccn3)c12 (centres undefined) | 88.8% | -14.0% | -15.2% | -1.0% | ? | ?
COCCn1c(C)cc(O)c(C(c2ccccc2)N2CCN(C)CC2)c1=O (centres undefined) | / | 6.31µM* | 2.9% | / | / | /
CCOc1cc2c(cc1OCC)-n1cccc1C(c1ccc(C)cc1C)NC2 (centres undefined) | 69.3% | 6.3% | -7.9% | -1.8% | -11.4% | ?
CC(C)c1ccc(/C=C(\c2nc3ccccc3[nH]2)S(=O)(=O)c2ccccc2)cc1 | -49.8% | -0.7% | ? | -3.0% | 2.33µM* | 5.86µM*
O=C(Cc1ccc(F)cc1)N1CCC(CC2CC(c3ccc(Cl)cc3)=NO2)(C(=O)NCC2CCCCC2)CC1 (centres undefined) | -1.3% | 8.1% | -0.4% | -1.3% | 4.65µM* | ?
Cc1ccc(NC(=O)c2oc3ccccc3c2NC(=O)C23CC4CC(CC(C4)C2)C3)cc1 | / | -1.8% | 0.1% | / | / | /
COC(=O)c1ccc(N/C=C/C(=O)c2ccccc2)cc1 | -20.1% | -0.7% | 0.1% | -6.4% | 13.1µM* | 160.9%
